USP8 inh: blocks human USP8 ubiquitin-rhodamine cleavage | P40818 | purified USP8, Ub-rhodamine cleavage fluorescence, 30 min | inhibition, % at 20 µM | hit rate 4.2% among 47,000 | AID 1645853
USP28 inh: blocks human USP28 ubiquitin-rhodamine cleavage | purified USP28, Ub-rhodamine cleavage fluorescence, 30 min | inhibition, % at 25 µM | hit rate 3% among 47,000
USP17 inh: human USP17-like deubiquitinase inhibition; A8MUK1; hit rate 6.5% among 47,000; inhibition, % at 50 µM; purified USP17, Ub-rhodamine cleavage fluorescence, 3 h
Target sequence (A8MUK1 whole entry, looked up): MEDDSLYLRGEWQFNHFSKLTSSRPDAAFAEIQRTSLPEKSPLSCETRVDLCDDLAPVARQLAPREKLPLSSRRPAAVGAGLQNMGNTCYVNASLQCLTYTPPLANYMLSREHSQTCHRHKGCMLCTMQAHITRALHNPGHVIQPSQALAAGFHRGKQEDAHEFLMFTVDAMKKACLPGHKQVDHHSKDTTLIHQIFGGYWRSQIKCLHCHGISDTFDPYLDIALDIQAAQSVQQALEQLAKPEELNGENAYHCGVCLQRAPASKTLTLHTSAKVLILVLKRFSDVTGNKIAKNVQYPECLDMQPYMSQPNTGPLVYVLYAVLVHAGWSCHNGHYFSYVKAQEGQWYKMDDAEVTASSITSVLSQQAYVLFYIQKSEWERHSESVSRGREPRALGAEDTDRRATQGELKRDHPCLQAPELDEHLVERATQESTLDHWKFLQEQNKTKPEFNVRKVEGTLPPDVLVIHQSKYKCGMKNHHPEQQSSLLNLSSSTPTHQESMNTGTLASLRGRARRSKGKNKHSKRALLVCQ
USP30 inh: blocks human USP30 ubiquitin-rhodamine cleavage | inhibition, % at 25 µM | AID 1645860 | purified USP30, Ub-rhodamine cleavage fluorescence | hit rate 5.3% among 47,000 | Q70CQ3
Active calls of the source: *; nt = no result shown. Sampled rows, rich in hits. Any-hit rate of the full collection: about 13%. Cut-off read from the data, not from the text of the source: active = inhibition above about 30%; inactive = the rest.

SMILES	USP8 inh	USP28 inh	USP17 inh	USP30 inh
Cc1cn2c(=O)cc(COC(=O)c3ccccc3Cl)nc2s1	-10	7	2	8
Fc1ccc(Cc2nc(-c3ccn4cnnc4c3)no2)cc1	-98	36*	-3	-56
Cc1noc(-c2ccc(-n3cnc(C(=O)NCc4ccccc4)c3)nc2)n1	10	6	21	30*
CCc1cccc(NC(=O)Cn2c(=O)nc(N3CCCCC3)c3ccccc32)c1	25	8	43*	9
O=C(CSc1ccc2nnc(CCNS(=O)(=O)c3ccccc3)n2n1)NCc1ccc(F)cc1	11	12	39*	16
COc1cc2c(cc1OC)-c1cc(Oc3ccc4cccnc4c3)nc(=O)n1CC2	35*	5	49*	-38
CCC(C(=O)Nc1ccccc1F)n1c(SCc2cccc(F)c2)nc2ccncc21 (stereo unspecified)	13	13	5	-1
CCOC(=O)CCn1c(=O)c2c(nc3oc(C(C)(C)C)cn32)n(C)c1=O	11	12	15	32*
Cc1ccc(NC(=O)Cn2cc(C(=O)c3ccccc3)c(=O)c3cc(C)ccc32)cc1	83*	7	20	12
COc1ccccc1CN1C[C@H]2NC(=O)c3ccccc3C(=O)[C@@]2(C)C1	3	-1	1	-11
COc1ccccc1CNCC(O)(c1ccccc1)c1ccc(F)cc1 (stereo unspecified)	4	20	8	36*
CC(C)N1C(=O)C2COCCN2C(=O)c2cc3c(cc21)OCO3 (stereo unspecified)	-3	nt	37*	nt
CCOC(=O)Cn1c(=O)c(C(=O)NC(=O)OCC)cn(Cc2cccs2)c1=O	0	1	22	31*
Cc1ccc(NC(=O)Nc2ccc(C)n(CC(=O)Nc3ccc(C)c(C)c3)c2=O)cc1	93*	7	1	7
Cc1cc(C)n(CC2CCCCN2C(=O)CCc2nccs2)n1 (stereo unspecified)	-3	-7	-3	-1
CSCC[C@@H](NC(=O)C1(c2ccccc2)CCN(C(=O)[C@@H]2CCCN2C(=O)OC(C)(C)C)CC1)C(=O)O	3	1	0	3
COc1cnc(CSc2ccccc2)cc1OCC(=O)Nc1ccccc1F	5	-3	36*	25
O=C(COc1ccc(-c2ccccc2)cc1)N1CCN(C(=O)c2ccco2)CC1	-19	-6	20	31*
Cc1cccnc1NC(=O)c1noc2c1CCc1sccc1-2	4	8	0	14
O=C(Nc1nc2c(ccc3ccccc32)s1)c1cccc(Br)c1	36*	13	47*	65*
O=c1cc(N2CCOCC2)nc2n1CCCS2	1	-1	2	1
COc1cc(C2=NO[C@]3(C(=O)Nc4ccccc43)[C@H]2C(=O)c2ccc(C)cc2)ccc1OCC#N	17	5	43*	17
N#Cc1ccccc1Cn1c(=O)n(Cc2ccco2)c(=O)c2ccccc21	8	38*	54*	33*
Cc1ccc(C)c(N2CCN(C(=O)[C@H]3[C@@H]4C[C@@H]5[C@H]3C(=O)O[C@@H]5C4)CC2)c1	3	7	0	2
Cc1nc2c(c(=O)[nH]1)CC[C@@H]1CN(C(=O)c3ccc4c(c3)OCCO4)C[C@H]21	0	-14	-9	-6
SMILES	USP8 inh	USP28 inh	USP17 inh	USP30 inh
COC(=O)c1ccc(CSc2nc3ccncc3n2CC(=O)N2CCCC2)cc1	-126	-10	-26	-18
COc1ccc(NC(=O)C(C)n2c(=O)cc(-c3ccccc3)c3c(C)nn(C)c32)cc1OC (stereo unspecified)	2	7	19	31*
Cn1c2ccccc2c(=O)c2c(=O)n(-c3ccccc3)c(-c3ccc(Cl)cc3)nc21	27	16	19	27
CCOc1ccc(NC(=O)c2nc3c(=O)[nH]c4cc(C)ccc4n3n2)cc1	10	-41	54*	-134
CC(C)NC(=O)c1[nH]nc2c1COc1ccccc1-2	-14	17	-7	2
O=C1CC(c2ccccc2)S(=O)(=O)c2ccccc2N1Cc1ccccc1F (stereo unspecified)	14	8	39*	29
COc1cc2nc(CN3CCN(c4ccc(O)cc4)CC3)[nH]c(=O)c2cc1OC	38*	-2	41*	-48
O=C(Cn1c(=O)[nH]c2c(-c3ccccc3)c[nH]c2c1=O)N1CCCCCC1	46*	-23	-48	-100
COc1ccc(NC(=O)c2sc3nc(-c4cccc([N+](=O)[O-])c4)cn3c2C)cc1OC	2	-8	44*	6
COc1c([C@@H](O)CC(C)C)ccc2c1C(=O)OCc1cc(C)cc(O)c1O2	-28	0	-1	-21
O=C(NCc1ccc(-c2nc3cnccc3o2)cc1)c1cc2ccccc2o1	-17	0	81*	-14
CCN1CCN(c2ccc(NC(=O)COc3ccccc3C)cc2)CC1	-11	-16	-12	-60
CC1Oc2ccc(NC(=O)c3cccc(NC(=O)c4cccs4)c3)cc2NC1=O (stereo unspecified)	-16	1	38*	-4
COc1cccc(C(=O)NCc2[nH]nc3ccccc23)c1	84*	28	57*	27
Cc1cnc(C2COCCN2C(=O)c2ccc3c(c2)OCO3)[nH]1 (stereo unspecified)	15	4	18	16
Cn1cnc2c(C(=O)N3CCc4ccccc4C3)nn(-c3ccccc3)c2c1=O	-16	-29	-34	-90
CC(C)c1cc(NCc2cccnc2)n2nc(-c3cccnc3)nc2n1	5	nt	0	nt
Cn1nnc2cc(C(=O)NCc3ccc(F)cc3)ccc21	4	-1	-5	-12
O=C(Cn1ccc2ccc(Br)cc21)NCc1ccc2c(c1)OCO2	-21	-15	-26	-38
Cc1cc(OCC(=O)Nc2ccccc2F)nc(N2CCCCC2)n1	-1	-1	21	1
Cc1ccc(F)cc1S(=O)(=O)NCc1ccc(N2CCN(C)CC2)cc1	-7	15	16	36*
COc1ccc2c(C)c(CC(=O)N[C@@H](Cc3c[nH]c4ccccc34)C(=O)O)c(=O)oc2c1C	4	-2	13	-30
Cc1ccc(Cn2c(C(=O)Nc3cccnc3)cc3sccc32)cc1	43*	8	42*	22
COC(=O)c1cc2sccc2n1CC(=O)Nc1cccc(SC)c1	1	17	28	36*
CCOc1ccc2nc(N3CCN(C(=O)C4CC4)CC3)sc2c1	-25	4	23	8
SMILES	USP8 inh	USP28 inh	USP17 inh	USP30 inh
Cc1cccc(C)c1NC(=O)COc1ccccc1-c1nnc(-c2ccccc2)o1	-11	-10	-8	0
CCOC(=O)c1cc(-c2ccccc2)n(CCCC(=O)Nc2ccccc2OC)c1C	11	11	9	0
CCCn1nnc2cc(-c3noc(CNC(=O)c4cccs4)n3)ccc21	5	16	33*	15
Cc1cccc(C)c1N(CC(=O)N1CCC(Cc2ccccc2)CC1)S(C)(=O)=O	-13	-12	-13	-14
COCCN1CCS(=O)(=O)c2c(F)c(N3CCCC3)nc(F)c21	3	14	11	25
Cc1ccc(-n2ccc3nc(N4CCc5ccccc5C4)ncc3c2=O)cc1	8	6	4	-16

Screening results: PubChem BioAssay, Buhrlage Lab, Dana-Farber Cancer Institute and Novartis Institutes for BioMedical Research (Cambridge, Mass)
